Compound activity from PubChem BioAssay.
A selection: hits, their analogues and other compounds. The true share with any hit is near 7.3%.
RORgamma inh: qHTS for inhibitors of ROR gamma transcriptional activity. 5.4% of 310,000 active. AID 2551, 2010. Drosophila S2 Gal4-RORgamma UAS-luciferase reporter, 20 h. Potency, µM (titrated, usually from 53.6 µM), inactives show top-dose activity change, negative = inhibition, actives largely listed as inhibitors. Nuclear receptor ROR-gamma (Mus musculus), P51450; also: nearly all actives have a fitted effect of over 60% in size
Target sequence (P51450 whole entry, looked up, the tested form may be a part): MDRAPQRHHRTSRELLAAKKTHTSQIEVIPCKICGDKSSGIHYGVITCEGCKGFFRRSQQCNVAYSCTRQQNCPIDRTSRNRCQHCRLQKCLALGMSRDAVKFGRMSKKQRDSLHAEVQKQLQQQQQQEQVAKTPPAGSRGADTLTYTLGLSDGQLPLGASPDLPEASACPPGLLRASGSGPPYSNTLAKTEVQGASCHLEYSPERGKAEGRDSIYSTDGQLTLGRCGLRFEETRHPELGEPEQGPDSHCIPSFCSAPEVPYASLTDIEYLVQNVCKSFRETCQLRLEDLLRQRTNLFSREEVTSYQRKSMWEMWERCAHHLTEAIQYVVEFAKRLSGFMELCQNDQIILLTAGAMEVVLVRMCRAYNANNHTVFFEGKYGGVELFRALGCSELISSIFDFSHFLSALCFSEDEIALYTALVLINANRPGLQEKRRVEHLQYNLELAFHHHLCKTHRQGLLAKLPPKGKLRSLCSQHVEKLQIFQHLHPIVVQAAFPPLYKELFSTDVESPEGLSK
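Stable Schneider cell line, Gal4 DNA-binding domain fused to ROR gamma, UAS-luciferase. Cmpd 1 hr RT → CuSO4 700 uM final → 20 hr RT → luciferase reagent 10 min → luminescence.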
Tau fibril FP: qHTS for Inhibitors of Tau Fibril Formation, Fluorescence Polarization | AID 1468, 2008 | Potency, µM (highest dose often 57.7 µM), for the others: at the top dose activity, negative = inhibition, actives largely listed as inhibitors | Microtubule-associated protein tau (Homo sapiens), P10636 | K18 P301L tau heparin fibrillization, Alexa594 FP, 6 h | 0.39% of 280,000 active; also: nearly all actives have a fitted effect of over 55% in size
Target sequence (P10636 561-689 P618L limits assumed): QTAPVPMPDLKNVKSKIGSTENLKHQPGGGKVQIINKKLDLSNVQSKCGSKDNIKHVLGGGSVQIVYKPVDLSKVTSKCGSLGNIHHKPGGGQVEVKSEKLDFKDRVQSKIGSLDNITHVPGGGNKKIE
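Quantitative HTS format: compounds meet 15 uM recombinant K18 P301L tau and Alexa 594-tau tracer in 100 mM sodium acetate pH 7; 20 uM heparin triggers fibrillization at 37 C over 6 hr; FP gives the signal.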
Tau fluor counter: Counterscreen qHTS for Inhibitors of Tau Fibril Formation, Fluorescence Polarization. tau K18 P301L Alexa594 fluorescence, heparin fibrillization. Potency, µM (titrated, usually from 57.7 µM), without a hit: at the top dose activity change, negative = decrease. 0.93% of 280,000 active. AID 1463, 2008; also: nearly all actives have a fitted effect of over 55% in size
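Human tau K18 P301L (15 uM unlabeled, 0.24 uM Alexa 594-labeled) in 100 mM sodium acetate pH 7 with 20 uM heparin, 6 hr at 37 C. ThT 30 uM added, 1 hr ambient; Alexa 594 FP and total fluorescence read at 555/632 nm.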
VP16 counter: VP16 counterscreen qHTS for inhibitors of ROR gamma transcriptional activity | Drosophila S2 Gal4-VP16 UAS-luciferase, luminescence, 20 h | 3.5% of 310,000 active | Potency, µM (top dose mostly 53.6 µM), for inactives: top-dose activity, negative = inhibition, most hits filed as inhibitors;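 also: Gal4-VP16 expression switched on by copper sulfate through the metallothionein promoter; nearly all actives have a fitted effect of over 50% in size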
Tau fibril ThT: qHTS for Inhibitors of Tau Fibril Formation, Thioflavin T Binding; Microtubule-associated protein tau (Homo sapiens), P10636; recombinant tau K18 P301L, heparin-induced fibrillization, ThT fluorescence; Potency, µM (top dose mostly 57.4 µM), for inactives: at the highest dose activity, negative = inhibition, usual class: inhibitors; 2.1% of 270,000 active; AID 1460, 2008; also: nearly all actives have a fitted effect of over 55% in size
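Fibril formation assay: tau K18 P301L at 15 uM with trace Alexa 594 label, heparin inducer 20 uM, pH 7 sodium acetate buffer, 37 C for 6 hr; endpoint ThT signal.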
* hit, by the source's call; ? = inconclusive; nt = not tested or not shown; [ ] = dose if it differs, or a comment. Calls follow the shape of the dose curve; as a rule, active = well fitted curve in the direction sought with a large enough effect; inconclusive = small, poorly fitted or top-dose-only effect, or another doubt; inactive = no such curve, though single readings can be large; an effect the other way counts as inactive or inconclusive. % is scaled to controls: 0 for no effect and ±100 for the full control effect; potency is read from the fitted curve at half-maximal effect.

SMILES	RORgamma inh	Tau fibril FP	Tau fluor counter	VP16 counter	Tau fibril ThT
CCCn1c(SCN2C(=O)c3ccccc3C2=O)nc2cc(Cl)ccc2c1=O	10µM*	2%	-11%	?	-5%
O=C(Cn1ncc2c([nH]c3ccccc32)c1=O)NCc1cccc(Cl)c1	nt	?	1%	nt	16%
Cc1cccc(N(C(=O)c2ccco2)C(C(=O)NC2CCCC2)c2ccco2)c1C (configuration not stated)	17%	nt	nt	0%	nt
Cc1cc(C(=O)NC(=S)Nc2ccccc2N2CCCC2)ccc1[N+](=O)[O-]	2.5µM*	2%	?	3.2µM*	-17%
C#CCN1C(=O)C2(OCCO2)c2ccccc21	3%	nt	nt	-4%	nt
Cn1cc(Br)c(C(=O)NC(=S)N2CCN(c3ccccn3)CC2)n1	4µM*	-1%	11%	13µM*	4%
CC1=NN(c2ccccc2)C(=O)C1C(=O)c1ccccc1 (configuration not stated)	?	-9%	-8%	?	-8%
CN(C)/C=C(\C(=O)c1cccc(Cl)c1)c1nnnn1-c1ccccc1	14µM*	8%	2%	?	nt
COc1cccc2sc(Nc3nc4ccc(NC(C)=O)cc4s3)nc12	14%	?	-8%	-12%	-7%
COc1ccc(N=NC2C(=O)N(c3ccccc3)N=C2C)cc1 (configuration not stated)	-34%	nt	nt	-6%	nt
O=C(O)c1cccc(CSc2nnc(COc3ccccc3)o2)c1	-31%	8%	0%	?	-12%
NC(=O)CSc1oc(-c2cccs2)nc1S(=O)(=O)c1ccc(Br)cc1	nt	-17%	?	nt	?
Cc1cccc2cc3c(nc12)SC(=NCC1CCCO1)N(Cc1ccco1)C3 (configuration not stated)	2.8µM*	5%	-25%	3.2µM*	?
COc1ccc(C(=O)NC(=S)Nc2ccc(CN3CCOCC3)cc2)cc1OC	?	1%	5%	-6%	-2%
CCCCC(=O)NC(c1ccccc1OC)c1ccc2cccnc2c1O (configuration not stated)	5.6µM*	12%	10%	4.5µM*	nt
COC(=O)c1ccc(C(/C=C/[C@@H](C)C(=O)N(C)C)NC(=O)OCc2ccccc2)cc1 (some centres not stated)	5%	14%	1%	3%	1%
COc1ccc(C(=O)Nc2cc(C(=O)c3ccccc3)c(C)oc2=O)cc1	-104%	?	-11%	10µM*	?
CCN1C(=O)/C(=C2\SC(=S)N(CC3CCCO3)C2=O)c2ccccc21 (configuration not stated)	-4%	6%	-24%	6%	?
COc1ccc(S(=O)(=O)N2c3ccccc3OCC2C(C)(C)C)cc1 (configuration not stated)	-10%	-7%	-21%	16µM*	-3%
O=C(NNC(=S)NC(=O)c1cccs1)c1ccc(O)cc1	7.9µM*	nt	nt	11µM*	nt
CCC(C)NC(=O)c1c(N)n(/N=C/c2cccnc2)c2nc3ccccc3nc12 (configuration not stated)	-20%[10 µM]	-2%	?	-6%	-12%
CCCNc1nc2c(c(=O)n(C)c(=O)n2C)n1Cc1cccc(C)c1	-32%	17%	-8%	5µM*	-2%
COc1ccc(C2CC(c3ccccc3)n3nc(NC(=O)c4cccs4)nc3N2)cc1 (configuration not stated)	3.5µM*	-1%	-5%	5µM*	-9%
CCOC(=O)CNC(=O)CSc1nc(N)cc(N)n1	-19%	2%	7%	6%	7%
O=C(Nc1cccc(C(=O)N2CCN(c3cccc(Cl)c3)CC2)c1)c1nsc2ccccc12	nt	-2%	-17%	nt	-9%
SMILES	RORgamma inh	Tau fibril FP	Tau fluor counter	VP16 counter	Tau fibril ThT
COCc1cc(=O)n2[nH]cc(-c3ccsc3)c2n1	16µM*	nt	nt	?	nt
Cc1ccc(C)c(NC(=S)Nc2cccc3cnccc23)c1	?	?	-14%	9%	?
Cc1[nH]n(-c2ccccc2)c(=O)c1N=Nc1cccc(C(=O)O)c1	?	nt	nt	2.8µM*	nt
O=c1[nH]n2c(=O)c3c([nH]c2c1N=Nc1cccc(C(F)(F)F)c1)CCCC3	-24%	0%	-25%	?	2.8µM*
CCC(C)NC(=O)c1c(N)n(/N=C/c2ccccn2)c2nc3ccccc3nc12 (configuration not stated)	18µM*	8%	-30%	3%	?
CC/C(=N/Nc1ccccc1Cl)c1cnnc(-c2ccccc2)n1	-31%	0%	-1%	-19%	?
O=C(NC(=S)Nc1ccccc1C(=O)O)c1cncc(Br)c1	-2%[1.91 µM]	nt	nt	0%	nt
COCCNC(=O)c1cc(-c2ccc(-c3ccccc3)cc2)nc2ccccc12	7%	nt	nt	-4%	nt
O=C(Cc1ccccc1)NNC(=S)NC(=O)c1cccs1	?	2%	0%	2%	-10%
S=C(NCCc1ccccc1)Nc1ccc(Br)cc1	5µM*	?	?	?	-4%
Cc1cc(C)cc(-n2cc[nH]c2=S)c1	7.1µM*	-1%	8%	10µM*	5%
Clc1ccccc1OCCn1nnc2ccccc21	28%	nt	nt	0%	nt
C[C@H]1Cc2c(COc3ccccc3)nc3c(c2CO1)CN(C(=O)NCCc1c[nH]c2ccccc12)CC3	nt	8%[11.6 µM]	3%[11.6 µM]	nt	11%[11.5 µM]
Cc1ccccc1C(=O)Nc1nnc(-c2ccco2)o1	2%	4%	10%	-10%	13%
O=C(N/N=C/c1ccco1)/C(=C/c1cccc([N+](=O)[O-])c1)NC(=O)c1ccccc1	-38%	-1%	-11%	0%	-2%
CNC(=S)NNC(=O)c1sc2cc(C(F)(F)F)cnc2c1-c1cccnc1	18µM*	0%	-1%	-2%	-7%
Cc1cccc(N2CC(O)(c3cccs3)[N+]3=C2CCCC3)c1C (configuration not stated)	8%	5%	7%	35µM*	1%
CC(=O)NC1=C(Nc2ccc(N(C)C)cc2)C(=O)c2ccccc2C1=O	-59%	nt	nt	-18%	nt
Cc1cc(C(=O)CN2CCC(C)CC2)c(C)n1-c1ccccc1F	5.6µM*	1%	3%	4.5µM*	-9%
C=C(C)C1(O)OC(=O)C=C1OC (configuration not stated)	13µM*	?	-7%	11µM*	?
CCCC(=O)NC(c1ccco1)c1cc(Cl)c2cccnc2c1O (configuration not stated)	4µM*	11%	-4%	3.5µM*	-10%
COc1ccc(Cl)cc1Nc1ccc2cc(S(=O)(=O)N3CCCCC3)ccc2n1	nt	0%	10µM*[quencher]	nt	-9%
Cc1cccc(CNC(=O)c2ccc3nc(Cc4ccccc4)oc3c2)c1	nt	-7%	-20%	nt	-14%
Cc1cc(N2CCCCC2)nc2ccc(NC(=O)c3ccc(F)cc3)cc12	nt	?	16µM*[quencher]	nt	?
COC(C(=O)Nc1ccnn1C1CCN(Cc2ccccn2)CC1)c1ccccc1 (configuration not stated)	6%	nt	nt	-4%	nt
CC(C)(C)c1ccc(C(=O)NCCc2ccccc2)cc1	-43%	nt	nt	?	nt
CCOc1c(Cl)cc(CNCC(O)c2ccccc2)cc1OC (configuration not stated)	7.1µM*	0%	-6%	?	3%
